From the supplement of paper PMC13380429
A number with no mark means an inactive call.

Tested on: Vero E6 infected with SARS-CoV-2
Assay: inhibition of SARS-CoV-2 cytopathic effect; higher = more antiviral protection, active = above 15
Conditions: 48 h

SMILES	inhibition of SARS-CoV-2 cytopathic effect (1 nM)	inhibition of SARS-CoV-2 cytopathic effect (8.33 nM)	inhibition of SARS-CoV-2 cytopathic effect (100 nM)	inhibition of SARS-CoV-2 cytopathic effect (833.33 nM)	inhibition of SARS-CoV-2 cytopathic effect (10000 nM)
CCCOc1ccc2[nH]c(NC(=O)OC)nc2c1 [oxibendazole]	-2.12%	-0.7%	-0.63%	-2.39%	-0.04%
CC(C)(C=O)Cc1cc(C(C)(C)C)c(O)c(C(C)(C)C)c1	3.54%	2.95%	2.75%	2.01%	1.01%
C[C@@H](c1nc(-c2ccc(C#N)cc2)cs1)[C@](O)(Cn1cncn1)c1cc(F)ccc1F [isavuconazole]	-2.38%	-2.11%	-0.9%	1.65%	2.79%
[Cl][Ru-]([Cl])([Cl])[Cl].[Na+].c1ccc2[nH]ncc2c1.c1ccc2[nH]ncc2c1	2.72%	0.03%	1.2%	5.02%	18% (active)
c1cc2c3c(c1)c1c(n3CCNC2)CCCC1	-1.27%	-0.02%	0.6%	0.21%	-0.08%
C[C@H]1C[C@H]2[C@@H]3CCC4=CC(=O)C=C[C@]4(C)[C@H]3C(=O)C[C@]2(C)[C@@]1(O)C(=O)CO [Betapar (Meprednisone)]	0.88%	0.92%	2.1%	0.12%	4.2%
O=C(NC(Cc1cc(=O)[nH]c2ccccc12)C(=O)O)c1ccc(Cl)cc1 (stereo not given) [rebamipide]	-0.87%	2.6%	4.52%	2.91%	1.77%
CC(C)N(CCC(C(N)=O)(c1ccccc1)c1ccccn1)C(C)C (stereo not given) [disopyramide]	-2.08%	-2.32%	-1.92%	-0.48%	-5.17%
C[C@H](c1ccc(F)cc1CCCC(=O)O)N(c1cc(F)ccc1F)S(=O)(=O)c1ccc(Cl)cc1	-1.95%	-1.39%	-1.46%	-3.65%	-5.49%
